# In PubChem BioAssay:
# Active and inactive are the calls of the source.
# Assays:
# [1] = system: PRMT1 (protein arginine N-methyltransferase 1); assay: small molecules binding arginine methyltransferase PRMT1 – biochemical, small-molecule microarray, 635 nm fluorescence, primary screen (AID 1088); conditions: higher = more signal;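 further: binding of Prmt1 protein to compounds spotted on small-molecule microarray slides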
# [2] = growth effects on S. cerevisiae YJM789 – YJM789 clinical isolate, OD600, 24 h, basal, primary screen (AID 1089); conditions: higher = more signal, called active from +8 up or from −8 down;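 further: growth of clinical yeast isolate S. cerevisiae YJM 789 seeded 1000 cells per well; test concentration not given here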
# [3] = S. pombe growth modifiers, basal conditions – strain 972, OD600, 24 h, no modulator, primary screen (AID 1090);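 further: basal condition with compound alone and no growth modifier present; test concentration not given here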; conditions: S. pombe 972 growth, higher = more signal, called active from +8 up or from −8 down
# [4] = budding yeast growth modifiers under rapamycin – strain BY4716, OD600, 96 h, primary screen (AID 1091); further: test concentration not given here; conditions: S. cerevisiae BY4716 + rapamycin, higher = more signal, called active from +8 up or from −8 down
# [5] = target: Torsin-1A-interacting protein 2 (Homo sapiens) (UniProt Q8NFQ8); assay: small molecules binding lysate-expressed LULL1 – cell lysate, human LULL1 lysate, 635/667 nm fluorescence, primary screen (AID 1092); conditions: small-molecule microarray, hLULL1 lysate binding, 635 nm fluorescence; higher = more signal;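 further: probe is lysate of COS7 cells overexpressing human LULL1; score merges per-feature 667 nm fluorescence with signal-to-noise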
# Torsin-1A-interacting protein 2 (Homo sapiens), sequence (Q8NFQ8 whole entry, looked up): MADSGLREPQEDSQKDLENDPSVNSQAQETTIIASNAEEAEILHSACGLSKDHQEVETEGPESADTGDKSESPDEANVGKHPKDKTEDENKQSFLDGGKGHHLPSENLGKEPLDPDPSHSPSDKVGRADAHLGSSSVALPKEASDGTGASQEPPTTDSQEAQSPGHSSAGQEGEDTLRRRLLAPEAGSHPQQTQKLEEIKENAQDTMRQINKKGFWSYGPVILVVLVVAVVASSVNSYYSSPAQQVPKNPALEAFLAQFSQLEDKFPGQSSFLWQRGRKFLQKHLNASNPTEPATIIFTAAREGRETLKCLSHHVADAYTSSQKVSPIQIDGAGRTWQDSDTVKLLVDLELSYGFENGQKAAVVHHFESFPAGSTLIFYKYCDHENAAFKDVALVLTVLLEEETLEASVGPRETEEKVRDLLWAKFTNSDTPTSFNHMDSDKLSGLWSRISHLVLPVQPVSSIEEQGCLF
# [6] = optical density change of DRC41 E. coli – strain DRC41, OD650, 24 h, E. coli filamentation project, primary screen (AID 1093);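 further: MC1000 strain lacking acrAB efflux and sulA so SOS filamentation is blocked; test concentration not given here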; conditions: E. coli DRC41 growth, higher = more signal, called active from +8 up or from −8 down
# [7] = probe aLefty2 binding to arrayed compounds – biochemical, biotinylated probe, 635/667 nm fluorescence, primary screen (AID 1094); conditions: small-molecule microarray, higher = more signal;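 further: score merges spot fluorescence near 667 nm with spot signal-to-noise ratio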
# [8] = system: Noggin (protein binding on small-molecule microarray); assay: small molecules binding Noggin protein – biochemical, 635/667 nm fluorescence, primary screen (AID 1095); conditions: 635 nm fluorescence, higher = more signal;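 further: score merges 667 nm feature fluorescence with signal to noise over triplicate slides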
# [9] = target: Neurogenic locus notch homolog protein 3 (Homo sapiens) (UniProt Q9UM47); assay: small molecules binding NOTCH3 protein – biochemical, 635/667 nm fluorescence, primary screen (AID 1096); conditions: small-molecule microarray, 635 nm fluorescence, higher = more signal
# Neurogenic locus notch homolog protein 3 (Homo sapiens), sequence (Q9UM47 whole entry, looked up): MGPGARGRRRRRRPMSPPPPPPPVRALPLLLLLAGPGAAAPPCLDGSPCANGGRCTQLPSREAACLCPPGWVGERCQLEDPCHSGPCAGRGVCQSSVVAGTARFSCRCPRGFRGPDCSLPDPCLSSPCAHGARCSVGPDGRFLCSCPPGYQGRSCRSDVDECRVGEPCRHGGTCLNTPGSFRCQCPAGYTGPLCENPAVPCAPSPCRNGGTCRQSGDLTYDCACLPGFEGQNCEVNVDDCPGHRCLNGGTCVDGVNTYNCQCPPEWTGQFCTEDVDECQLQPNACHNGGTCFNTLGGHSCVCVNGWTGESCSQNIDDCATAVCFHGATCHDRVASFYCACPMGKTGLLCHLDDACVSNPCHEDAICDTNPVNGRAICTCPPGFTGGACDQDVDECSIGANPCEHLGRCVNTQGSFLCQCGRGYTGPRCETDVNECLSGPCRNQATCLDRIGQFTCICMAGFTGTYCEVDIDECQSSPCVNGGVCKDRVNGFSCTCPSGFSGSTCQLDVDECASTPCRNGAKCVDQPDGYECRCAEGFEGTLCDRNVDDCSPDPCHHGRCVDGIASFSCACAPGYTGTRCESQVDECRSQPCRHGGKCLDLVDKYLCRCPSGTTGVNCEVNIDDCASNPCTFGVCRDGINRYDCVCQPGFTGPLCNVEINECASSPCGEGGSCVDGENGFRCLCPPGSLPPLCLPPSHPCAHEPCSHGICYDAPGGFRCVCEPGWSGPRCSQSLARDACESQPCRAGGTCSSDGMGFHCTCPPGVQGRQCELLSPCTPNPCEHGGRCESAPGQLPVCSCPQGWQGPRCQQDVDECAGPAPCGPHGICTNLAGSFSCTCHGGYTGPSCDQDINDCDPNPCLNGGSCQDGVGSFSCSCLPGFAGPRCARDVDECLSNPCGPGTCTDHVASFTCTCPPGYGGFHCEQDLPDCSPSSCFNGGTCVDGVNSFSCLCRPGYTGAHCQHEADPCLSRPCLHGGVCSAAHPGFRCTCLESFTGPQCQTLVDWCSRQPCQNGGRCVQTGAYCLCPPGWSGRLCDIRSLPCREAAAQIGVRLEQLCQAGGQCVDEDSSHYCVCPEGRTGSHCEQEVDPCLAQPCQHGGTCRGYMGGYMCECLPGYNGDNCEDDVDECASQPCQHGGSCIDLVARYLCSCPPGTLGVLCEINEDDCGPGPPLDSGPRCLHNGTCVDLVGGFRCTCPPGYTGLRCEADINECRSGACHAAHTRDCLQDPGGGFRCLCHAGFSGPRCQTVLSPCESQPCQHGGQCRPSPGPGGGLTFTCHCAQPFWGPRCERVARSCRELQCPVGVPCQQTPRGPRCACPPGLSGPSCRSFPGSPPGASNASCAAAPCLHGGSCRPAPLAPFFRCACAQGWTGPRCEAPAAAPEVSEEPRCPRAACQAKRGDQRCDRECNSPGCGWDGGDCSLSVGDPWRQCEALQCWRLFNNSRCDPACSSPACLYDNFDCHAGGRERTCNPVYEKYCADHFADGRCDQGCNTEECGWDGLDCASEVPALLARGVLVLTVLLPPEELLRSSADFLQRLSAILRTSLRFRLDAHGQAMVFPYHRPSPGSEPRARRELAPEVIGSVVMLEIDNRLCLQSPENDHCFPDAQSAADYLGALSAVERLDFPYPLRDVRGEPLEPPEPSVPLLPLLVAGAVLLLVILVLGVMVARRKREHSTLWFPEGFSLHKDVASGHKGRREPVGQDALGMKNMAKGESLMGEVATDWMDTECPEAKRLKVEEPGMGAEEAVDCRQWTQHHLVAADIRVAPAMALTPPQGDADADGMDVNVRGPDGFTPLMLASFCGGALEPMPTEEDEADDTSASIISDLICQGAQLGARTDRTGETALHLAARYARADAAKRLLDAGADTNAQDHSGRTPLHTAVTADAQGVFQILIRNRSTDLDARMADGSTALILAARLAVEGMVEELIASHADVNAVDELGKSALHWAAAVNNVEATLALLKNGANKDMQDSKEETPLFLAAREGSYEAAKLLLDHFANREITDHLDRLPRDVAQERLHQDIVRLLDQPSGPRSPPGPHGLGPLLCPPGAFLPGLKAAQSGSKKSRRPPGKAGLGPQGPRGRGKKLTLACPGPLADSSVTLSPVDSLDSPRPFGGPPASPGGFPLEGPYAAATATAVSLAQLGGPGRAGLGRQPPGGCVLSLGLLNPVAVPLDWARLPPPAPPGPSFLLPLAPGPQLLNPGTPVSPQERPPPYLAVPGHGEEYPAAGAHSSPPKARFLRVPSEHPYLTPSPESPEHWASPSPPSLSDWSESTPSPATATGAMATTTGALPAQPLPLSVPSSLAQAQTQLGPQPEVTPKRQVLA
# [10] = probe aEGFR binding to arrayed compounds – biochemical, biotinylated probe, 635/667 nm fluorescence, primary screen (AID 1097); conditions: small-molecule microarray, higher = more signal;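 further: probe is a biotinylated anti-EGFR antibody binding compounds printed on slides; score combines fluorescence near 667 nm and signal to noise of each spot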
SMILES,composite z-score [1],z-score [2],z-score [3],z-score [4],composite z-score [5],z-score [6],composite z-score [7],composite z-score [8],composite z-score [9],composite z-score [10]
CC(CO)N1C(=O)[C@@H]2C3C(=O)OCCC/C=C\[C@H]3OC23C=CCN(C(C)(C)C)C(=O)[C@@H]13 (stereo not given in full),0.0207,-0.226 (inactive),-0.911 (inactive),-0.706 (inactive),0.478,-0.0054 (inactive),-0.216,0.0872,0.201,-0.0905
NC(=O)NCC#Cc1ccc2c(c1)[C@]1(C(=O)N2)[C@H](C(N)=O)[C@H]2C(=O)O[C@H](c3ccccc3)[C@H](c3ccccc3)N2[C@@H]1c1ccc(O)cc1,0.317,-0.989 (inactive),-0.434 (inactive),-0.07 (inactive),3.6,0.792 (inactive),0.411,0.544,-0.382,-0.413
CO[C@H]1O[C@H](CO)[C@@H](OC(=O)Nc2cccc(F)c2)[C@H](OC(=O)Nc2ccccc2)[C@@H]1OC(=O)Nc1ccccc1,1.53,0.347 (inactive),1.32 (inactive),14.4 (active),3.12,-0.621 (inactive),0.182,0.286,1.09,0.181
CC(C)CNC(=O)[C@@]1(Cc2ccccc2I)c2ccccc2C(=O)N(C2CCCCC2)[C@H]1c1ccc(CO)cc1,1.57,-1.32 (inactive),-0.597 (inactive),0.153 (inactive),1.28,-0.518 (inactive),0.164,-0.235,0.497,0.0066
COCCOC(=O)N1C(=O)[C@@]2(c3cc(C#Cc4ccc(OC)cc4)ccc31)[C@H](c1ccccc1OCCO)N1[C@H](c3ccccc3)[C@H](c3ccccc3)OC(=O)[C@H]1[C@@H]2C(=O)NC[C@H](O)c1ccccc1,1.53,2.89 (inactive),2.09 (inactive),7.27 (inactive),2.86,-0.0186 (inactive),-0.0304,1.17,1.04,-0.0267
O=C1C2C=CC(C(O)c3cccc4ccccc34)N(Nc3ccccc3F)C2C(=O)N1c1ccccc1 (stereo not given),1.54,0.0692 (inactive),0.865 (inactive),1.01 (inactive),3.69,-0.316 (inactive),0.13,0.0926,1.12,0.222
CCC[C@@H]1C[C@@]1(CCC)[C@@H](NS(=O)(=O)c1cccc2cccnc12)c1ccc(Cl)cc1,0.0685,0.788 (inactive),1.01 (inactive),0.478 (inactive),2.66,-1.01 (inactive),0.0763,-1.22,0.296,-0.136
COc1ccc(C(O)C2C=CC3C(=O)N(Cc4ccccc4)C(=O)C3N2n2cnnc2)cc1OCc1ccccc1 (stereo not given),0.953,-1.56 (inactive),0.0901 (inactive),-0.62 (inactive),2.59,1.69 (inactive),0.114,0.0181,0.331,-0.0512
COc1ccccc1CN1C(=O)c2ccccc2[C@@H](C(=O)NC2CC2)[C@@H]1c1ccc(CO)cc1,1.54,0.827 (inactive),-0.392 (inactive),0.344 (inactive),2.28,0.772 (inactive),0.488,1.47,1.06,0.194
CCCC[C@H]1OB(O)C[C@H]2C1=C(COC)Cn1c(=O)n(-c3ccccc3)c(=O)n12,0.601,0.461 (inactive),0.19 (inactive),-0.386 (inactive),0.814,0.498 (inactive),-0.208,0.0562,0.121,-0.137
C=CCC(OC(C)=O)[C@@H]1[C@@H](N(Cc2cccc3ccccc23)C(=O)c2ccc(-c3ccccc3)cc2)c2cc(OCCCO)ccc2N1C(=O)c1ccc2ccccc2c1 (stereo not given in full),0.833,-0.226 (inactive),0.435 (inactive),0.009 (inactive),1.76,-0.601 (inactive),-0.0174,0.251,0.643,-0.0578
O=C1C2C=CC(C(O)c3cc(C(F)(F)F)cc(C(F)(F)F)c3)N(n3cnnc3)C2C(=O)N1Cc1ccccc1 (stereo not given),0.369,-0.572 (inactive),0.685 (inactive),-0.384 (inactive),2.5,0.0068 (inactive),-0.191,-0.267,0.679,-0.139
O=C1C2C=CC(C(O)Cc3ccccc3)N(n3cnnc3)C2C(=O)N1Cc1ccccc1 (stereo not given),0.411,-0.112 (inactive),0.116 (inactive),0.343 (inactive),2.93,-1.25 (inactive),0.0906,-0.785,0.153,-0.0592
O=C1C[C@@](C(=O)NC2CC2)(c2ccc([N+](=O)[O-])cc2)[C@@H](c2ccc(CO)cc2I)N1C1CCCCC1,1.53,-0.457 (inactive),-0.173 (inactive),1.45 (inactive),2.82,0.233 (inactive),-0.05,1.25,1.07,-0.0828
CC1(C)[C@@H]2CC(C(O)C3C=CC4C(=O)N(Cc5ccccc5)C(=O)C4N3n3cnnc3)=C[C@H]1C2 (stereo not given in full),1.29,0.0365 (inactive),1.57 (inactive),1.38 (inactive),3.12,-0.117 (inactive),0.104,0.458,0.791,0.0564
CC1CC/C=C\[C@H]2OC34C=CCN(C(C)(C)C)C(=O)[C@H]3N(CCO)C(=O)[C@@H]4C2C(=O)O1 (stereo not given in full),1.06,-1.33 (inactive),-0.905 (inactive),-0.471 (inactive),2.92,1.45 (inactive),-0.0589,0.112,-0.916,-0.312
C=CCNC(=O)[C@@H]1[C@H]2C(=O)O[C@H](c3ccccc3)[C@H](c3ccccc3)N2[C@H](c2ccccc2OCCO)[C@@]12C(=O)N(C(=O)OCCOC)c1ccccc12,1.54,2.86 (inactive),2.29 (inactive),7.26 (inactive),2.64,-0.442 (inactive),0.0615,1.71,0.884,-0.0381
CC[C@@H]1C=C(C(=O)O)[C@H](c2ccc(Br)cc2)N1S(=O)(=O)c1ccc(C)cc1,0.399,-0.564 (inactive),0.794 (inactive),-0.535 (inactive),2.7,-0.319 (inactive),0.295,0.37,0.481,-0.0512
CCOC(=O)C[C@H]1[C@H](OC(=O)c2ccc(C(=O)c3ccccc3)cc2)[C@@H](NC(=O)c2ccccc2)c2cc(OCCCO)ccc2N1C(=O)c1ccc2ccccc2n1,0.81,-0.121 (inactive),-0.429 (inactive),0.443 (inactive),1.54,0.104 (inactive),0.418,0.0946,1.03,-0.142
NC(=O)NCC#Cc1ccc2c(c1)[C@]1(C(=O)N2)[C@H](c2ccc(O)cc2)N2[C@H](c3ccccc3)[C@H](c3ccccc3)OC(=O)[C@H]2[C@@H]1C(=O)O,-0.019,0.801 (inactive),-0.0898 (inactive),0.607 (inactive),0.966,-0.504 (inactive),-0.255,-0.581,-0.156,-0.191
C[N+](C)(C)CCCC[C@@H]1NC(=O)[C@H]2C[C@@H](C(=O)NCCCCCCNC(=O)CS)[C@@H](c3cccc(OCCO)c3)N2C1=O,-0.452,-0.173 (inactive),0.532 (inactive),-0.0564 (inactive),2.01,0.154 (inactive),-0.0766,-0.33,-0.837,-0.268
COC(=O)[C@@]1(Cc2ccc(OC)cc2)[C@H]2c3cc(C(=O)N4CCCC4)n(CCN4CNCC4=O)c3C[C@H]2CN1C(=O)c1ccccc1,-0.871,0.503 (inactive),0.706 (inactive),0.429 (inactive),3.77,-0.977 (inactive),1.42,-0.364,0.293,1.15
COCCOC(=O)N1C(=O)[C@@]2(c3cc(C#CCCO)ccc31)[C@H](C(N)=O)[C@H]1C(=O)O[C@H](c3ccccc3)[C@H](c3ccccc3)N1[C@@H]2c1ccc(O)cc1,-0.101,0.0223 (inactive),-0.0181 (inactive),-0.535 (inactive),0.877,-0.844 (inactive),-0.159,-0.248,-0.589,-0.202
C=CC[C@@]12N=C(c3ccc(OCCCO)cc3)O[C@@H]1c1ccccc1N(C)C2=O,1.55,0.501 (inactive),-5.65 (inactive),0.432 (inactive),2.93,0.671 (inactive),0.246,1.75,0.997,0.0499
COC(=O)[C@@]1(Cc2ccc(F)cc2)[C@H]2c3cc(C(=O)N(C)C)n(Cc4cc(F)c(F)c(F)c4)c3C[C@H]2CN1C(=O)c1ccccc1,-0.0972,0.0065 (inactive),1.72 (inactive),2.54 (inactive),3.07,-0.535 (inactive),0.376,-0.592,1.03,0.487
COc1ccc([Si](C)(C)[C@@H]2[C@@H](CC(=O)N3CCC[C@H]3CO)O[C@]3(C(=O)N(c4ccccc4)c4ccccc43)[C@H]2C)cc1,1.54,-1.57 (inactive),-0.589 (inactive),-1.79 (inactive),2.37,2.79 (inactive),-0.256,0.999,1.03,0.0436
